Assay results taken from ChEMBL document CHEMBL3988442, “University of Dundee, Small-Polar-MMV Screening Library” (2021).

These molecules were tested against AMP-activated protein kinase, AMPK (Homo sapiens) (UniProt P54646+O43741+P54619+Q9UGJ0+Q9Y478+Q13131+Q9UGI9) (assay: AMP-dependent Kinase enzyme assay. An in vitro enzyme assay that detects ADP turnover that is directly proportional to AMPK activity. This uses naive AMPK that is activated during the assay with MK-8722). Details: 30 µM.
Assay type: functional
Parameters: scale not given: direction of the effect not stated beside the values

Row | SMILES | Percent Effect [%]
1 | CCn1ccnc1CNCc1ccc(C)cc1OC(C)(C)C | 25.5
2 | COc1ccc(NC(=O)c2cnc(C3CCN(C)CC3)nc2C)cc1 | 3.65
3 | Cc1nn(C)c(C)c1C1COCCN1C(=O)NC1CC1 (stereo not given) | -1.36
4 | O=C(c1cccc2ccnn12)N1CCCC1Cn1cccn1 (stereo not given) | -1.71
5 | CC(C)c1noc(CN2CCN(C(=O)OC(C)(C)C)C(C)C2)n1 (stereo not given) | -3.51
6 | C1=C(CNC2CCc3ncnn3C2)COc2ccccc21 (stereo not given) | 10.9
7 | COc1ccc(C(=O)NC2CCN(c3ncccn3)CC2)cc1F | -7.58
8 | Cc1cc(C)n(C2CN(CCC(=O)NCCc3ccccc3)C2)n1 | 2.98
9 | O=C(NCC[S+]([O-])c1ccccc1)c1ccc2[nH]c(=O)[nH]c2c1 (stereo not given) | 6.24
10 | CC(C)NC(=O)CNC(=O)c1csc(Cc2ccccc2F)n1 | 4.46
11 | CN(Cc1cnccn1)c1cncc(Br)c1 | 3.25
12 | Cc1ccc(O)c(CN2CCCCC2CCN2CCOCC2)c1 (stereo not given) | 8.46
13 | Cc1ccc2nc(C(=O)N3CC(n4nc(C)cc4C)C3)cn2c1 | -4.01
14 | Cc1noc(C)c1CCc1nc(C2CCOC2)no1 (stereo not given) | -7.75
15 | O=C(CCc1ccsc1)NCC1CCN(C2CC2)C1 (stereo not given) | -5.43
16 | CC(=O)N[C@H]1CCO[C@@H](c2cccc(NC(=O)Cc3ccccc3)c2)C1 | 7.18
17 | Cc1cc(C)n(C2CN(C(=O)c3cn4ccsc4n3)C2)n1 | -4.27
18 | CC(Cc1cccc(F)c1)C(=O)NS(=O)(=O)c1ccc2c(c1)OCCO2 (stereo not given) | 3.32
19 | Cc1cc(CN2CCN(S(=O)(=O)c3c(C)c(Cl)cc(C)c3Cl)CC2)on1 | -3.43
20 | CN(C)c1cccc(C(=O)Nc2cnn(Cc3ccncc3)c2)c1 | -4.34

Row | SMILES | Percent Effect [%]
21 | O=C(CC1CCc2ccccc21)NC1(C(=O)O)CCCC1 (stereo not given) | -6.64
22 | CC(=O)c1ccc(-c2cnn(CC(=O)Nc3ccnn3C)c2)nc1 | 6.15
23 | CSCCC(=O)N1CCN(CC(C)O)CC1 (stereo not given) | -1.95
24 | Cc1cc(-n2cccn2)ccc1CN1C[C@@H](CN(C)C)[C@@H](CO)C1 | -2
25 | CC(C)N(CC(=O)Nc1cccc(C(=O)N(C)C)c1)C1CC1 | 1.38
26 | CN(CC(=O)NCCc1ccccn1)C(=O)c1cccs1 | 4.43
27 | Cc1cc(C(=O)N2CCNC(=O)C2)c(C)n1CC(F)(F)F | 1.02
28 | CC(C)Cn1ncc(C(=O)NS(=O)(=O)C2CCCC2)c1C1CC1 | 5.57
29 | CN1CCOC(CNCC(=O)NCCc2ccc(F)cc2)C1 (stereo not given) | 4.27
30 | CCc1nnc(CNC(=O)CCC2CCCN(C)C2)s1 (stereo not given) | -1.32
31 | CCc1ncc(C(=O)NCCN2CCNC2=O)cn1 | 0.385
32 | O=C(CC1COCCN1)N1CCCN(C2Cc3ccccc3C2)CC1 (stereo not given) | -11.6
33 | CC(C)COc1cncc(N(C)C2CCN(c3ncccn3)CC2)n1 | 7.4
34 | O=C(NCCN1CCOC1=O)c1cnc(-c2cccnc2)nc1 | -1.72
35 | Cn1cc(CN2CCS(=O)(=O)C(C)(C)C2)cn1 | 5.13
36 | Cc1cncnc1C1CCN(C(=O)C2(C)CCCCN2C)CC1 (stereo not given) | 17
37 | COc1ccc(C(=O)N2C[C@@H](O)[C@H](NCc3ncccc3C)C2)cc1 | -3.45
38 | COC1CCCOC12CCN(C(=O)NCCc1cccs1)CC2 (stereo not given) | 4.16
39 | CC(NCC(=O)N1CCc2sccc2C1)c1ccccc1F (stereo not given) | 10.8
40 | Cc1noc(C)c1C(=O)N(C)C(C)c1cccnc1 (stereo not given) | -4.48
